In the supplement of paper PMC12819154, “High-throughput peptide-centric local stability assay extends protein–ligand identification to membrane proteins, tissues and bacteria” (Nature Structural & Molecular Biology, 2025):

compound: Nc1ncnc2c1ncn2[C@@H]1O[C@H](COP(=O)(O)OP(=O)(O)OP(=O)(O)O)[C@@H](O)[C@H]1O [adenosine 5'-triphosphate]; experiment: log2 fold change of tryptic peptide abundance, ligand vs vehicle (limited proteolysis) (log2 ratio); higher = more trypsin-susceptible (destabilized); conditions: ligand concentration: 5 mM; sample: E. coli desalted lysate; replicate design: treated before aliquoting
Procedure: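 HT-PELSA: desalted E. coli K-12 BW25113 lysate (with 12 mM MgCl2) incubated with 5 mM ATP (pH 7) or water for 30 min at 25 C, then a 4 min trypsin pulse at 22 C. Peptides were quantified by DIA-MS (4 replicates). Value is the peptide log2 fold change (treated/control); negative = stabilized. Scale: negative = ligand-stabilized region.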
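Also: lysate desalted by size exclusion to strip endogenous ATP, peptide intensities built from DIA-NN precursor signals, and peptides missing any value discarded before comparison.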

UniProt P39187, sequence (P39187 whole entry): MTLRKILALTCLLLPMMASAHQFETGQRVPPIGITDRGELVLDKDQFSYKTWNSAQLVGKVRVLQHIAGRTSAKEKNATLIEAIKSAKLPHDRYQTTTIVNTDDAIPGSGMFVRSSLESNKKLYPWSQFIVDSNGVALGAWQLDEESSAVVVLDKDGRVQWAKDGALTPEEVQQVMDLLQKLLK
UniProt P07014, sequence (P07014 whole entry): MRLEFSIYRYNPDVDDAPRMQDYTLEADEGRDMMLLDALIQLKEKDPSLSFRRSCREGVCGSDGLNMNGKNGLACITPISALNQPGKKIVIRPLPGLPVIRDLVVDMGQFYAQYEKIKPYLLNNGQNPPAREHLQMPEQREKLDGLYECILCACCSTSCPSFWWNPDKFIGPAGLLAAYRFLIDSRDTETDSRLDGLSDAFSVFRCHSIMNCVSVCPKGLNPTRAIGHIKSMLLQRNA
UniProt P0A8F8, sequence (P0A8F8 whole entry): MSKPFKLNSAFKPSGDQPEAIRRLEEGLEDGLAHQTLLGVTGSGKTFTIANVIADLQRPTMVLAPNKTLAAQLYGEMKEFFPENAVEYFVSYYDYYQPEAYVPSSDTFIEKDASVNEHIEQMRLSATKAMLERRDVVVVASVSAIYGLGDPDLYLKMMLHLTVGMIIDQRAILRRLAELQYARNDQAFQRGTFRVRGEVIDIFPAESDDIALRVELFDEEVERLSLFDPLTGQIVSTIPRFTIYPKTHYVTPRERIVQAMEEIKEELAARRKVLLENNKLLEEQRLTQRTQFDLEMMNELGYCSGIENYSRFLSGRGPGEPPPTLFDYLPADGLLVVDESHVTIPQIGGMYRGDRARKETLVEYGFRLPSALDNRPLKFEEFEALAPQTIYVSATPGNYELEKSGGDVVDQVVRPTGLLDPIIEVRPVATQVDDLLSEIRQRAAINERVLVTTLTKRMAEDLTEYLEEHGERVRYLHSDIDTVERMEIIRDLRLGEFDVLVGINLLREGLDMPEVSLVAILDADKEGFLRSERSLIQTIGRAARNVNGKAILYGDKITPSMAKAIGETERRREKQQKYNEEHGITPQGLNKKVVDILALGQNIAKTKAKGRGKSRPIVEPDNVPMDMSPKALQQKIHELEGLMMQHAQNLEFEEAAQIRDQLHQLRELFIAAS
UniProt P77737, sequence (P77737 whole entry): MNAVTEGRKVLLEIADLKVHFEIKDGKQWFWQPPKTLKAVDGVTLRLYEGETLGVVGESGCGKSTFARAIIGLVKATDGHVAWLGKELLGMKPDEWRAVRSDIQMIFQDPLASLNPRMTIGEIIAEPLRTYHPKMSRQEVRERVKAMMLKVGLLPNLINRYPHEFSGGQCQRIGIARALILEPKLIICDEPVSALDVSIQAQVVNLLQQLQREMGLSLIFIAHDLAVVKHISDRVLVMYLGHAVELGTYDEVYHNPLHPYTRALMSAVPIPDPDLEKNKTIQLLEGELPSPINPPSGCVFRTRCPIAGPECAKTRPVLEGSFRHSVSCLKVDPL
UniProt P37197, sequence (P37197 whole entry): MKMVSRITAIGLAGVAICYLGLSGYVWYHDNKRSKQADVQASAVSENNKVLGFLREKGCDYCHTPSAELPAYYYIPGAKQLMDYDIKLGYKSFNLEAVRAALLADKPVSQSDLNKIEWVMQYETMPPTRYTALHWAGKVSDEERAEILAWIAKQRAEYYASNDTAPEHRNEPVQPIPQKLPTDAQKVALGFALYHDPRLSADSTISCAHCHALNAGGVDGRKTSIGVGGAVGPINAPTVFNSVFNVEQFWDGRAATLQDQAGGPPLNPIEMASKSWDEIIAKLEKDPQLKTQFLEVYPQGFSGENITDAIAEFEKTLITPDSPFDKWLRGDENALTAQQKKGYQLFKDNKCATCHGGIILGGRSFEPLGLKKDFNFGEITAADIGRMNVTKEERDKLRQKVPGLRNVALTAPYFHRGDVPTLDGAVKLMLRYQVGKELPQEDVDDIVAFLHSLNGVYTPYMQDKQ
UniProt P04993, sequence (P04993 whole entry): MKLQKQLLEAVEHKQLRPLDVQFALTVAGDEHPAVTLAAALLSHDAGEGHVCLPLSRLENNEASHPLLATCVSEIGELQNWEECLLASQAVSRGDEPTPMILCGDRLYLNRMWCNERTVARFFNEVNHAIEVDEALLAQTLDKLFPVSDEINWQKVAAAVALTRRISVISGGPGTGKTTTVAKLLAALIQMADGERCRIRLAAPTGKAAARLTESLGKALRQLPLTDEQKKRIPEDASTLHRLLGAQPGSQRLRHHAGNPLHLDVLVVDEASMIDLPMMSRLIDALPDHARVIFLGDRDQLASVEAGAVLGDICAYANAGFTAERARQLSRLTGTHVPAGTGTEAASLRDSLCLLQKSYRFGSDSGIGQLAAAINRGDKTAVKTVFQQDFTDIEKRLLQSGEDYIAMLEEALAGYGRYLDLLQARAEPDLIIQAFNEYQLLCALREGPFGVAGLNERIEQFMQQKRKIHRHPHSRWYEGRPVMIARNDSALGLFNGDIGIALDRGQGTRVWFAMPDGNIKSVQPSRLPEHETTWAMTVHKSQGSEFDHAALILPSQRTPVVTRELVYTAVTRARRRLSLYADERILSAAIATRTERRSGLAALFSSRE
UniProt P33599, sequence (P33599 whole entry): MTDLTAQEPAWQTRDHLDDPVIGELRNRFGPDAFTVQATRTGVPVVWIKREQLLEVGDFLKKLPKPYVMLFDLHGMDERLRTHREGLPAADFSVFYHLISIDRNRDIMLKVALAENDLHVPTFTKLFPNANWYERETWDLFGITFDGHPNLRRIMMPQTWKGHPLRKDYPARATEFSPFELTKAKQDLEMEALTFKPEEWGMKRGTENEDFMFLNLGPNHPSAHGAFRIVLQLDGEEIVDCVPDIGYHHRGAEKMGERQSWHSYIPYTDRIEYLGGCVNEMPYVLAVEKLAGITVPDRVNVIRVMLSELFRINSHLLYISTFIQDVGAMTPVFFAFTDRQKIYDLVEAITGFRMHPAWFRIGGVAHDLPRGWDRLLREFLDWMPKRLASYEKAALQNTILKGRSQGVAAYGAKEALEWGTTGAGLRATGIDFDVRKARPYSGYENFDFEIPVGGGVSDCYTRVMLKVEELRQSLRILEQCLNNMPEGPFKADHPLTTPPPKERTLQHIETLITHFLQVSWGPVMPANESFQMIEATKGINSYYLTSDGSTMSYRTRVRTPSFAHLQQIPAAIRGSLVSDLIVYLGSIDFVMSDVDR
UniProt P0AF96, sequence (P0AF96 whole entry): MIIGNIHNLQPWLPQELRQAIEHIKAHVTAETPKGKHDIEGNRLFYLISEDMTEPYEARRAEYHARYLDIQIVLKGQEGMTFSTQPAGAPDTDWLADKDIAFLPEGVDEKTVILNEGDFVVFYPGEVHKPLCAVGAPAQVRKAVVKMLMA
UniProt P13035, sequence (P13035 whole entry): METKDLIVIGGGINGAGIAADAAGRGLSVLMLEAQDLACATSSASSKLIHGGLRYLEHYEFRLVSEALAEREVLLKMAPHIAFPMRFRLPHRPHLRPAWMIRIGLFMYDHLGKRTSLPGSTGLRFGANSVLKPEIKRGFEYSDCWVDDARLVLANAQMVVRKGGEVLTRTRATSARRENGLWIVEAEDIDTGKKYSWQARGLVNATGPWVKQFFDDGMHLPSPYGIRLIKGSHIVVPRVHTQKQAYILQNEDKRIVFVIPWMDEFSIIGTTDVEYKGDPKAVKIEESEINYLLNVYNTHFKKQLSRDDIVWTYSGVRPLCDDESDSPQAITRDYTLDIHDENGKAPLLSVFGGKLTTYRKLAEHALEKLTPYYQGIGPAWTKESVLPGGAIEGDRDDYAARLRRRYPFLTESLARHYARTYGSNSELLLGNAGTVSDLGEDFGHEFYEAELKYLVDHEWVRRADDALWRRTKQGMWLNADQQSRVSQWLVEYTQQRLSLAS
UniProt P06709, sequence (P06709 whole entry): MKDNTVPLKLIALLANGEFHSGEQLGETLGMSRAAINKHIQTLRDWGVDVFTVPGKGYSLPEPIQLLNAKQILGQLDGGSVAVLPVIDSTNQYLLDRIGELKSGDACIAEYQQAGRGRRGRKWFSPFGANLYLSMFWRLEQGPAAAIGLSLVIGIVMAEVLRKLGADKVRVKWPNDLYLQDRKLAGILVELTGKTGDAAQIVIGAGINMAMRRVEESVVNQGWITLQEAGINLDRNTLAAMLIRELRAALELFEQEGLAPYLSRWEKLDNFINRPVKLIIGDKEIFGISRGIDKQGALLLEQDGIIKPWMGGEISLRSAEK
UniProt P0ACP7, sequence (P0ACP7 whole entry): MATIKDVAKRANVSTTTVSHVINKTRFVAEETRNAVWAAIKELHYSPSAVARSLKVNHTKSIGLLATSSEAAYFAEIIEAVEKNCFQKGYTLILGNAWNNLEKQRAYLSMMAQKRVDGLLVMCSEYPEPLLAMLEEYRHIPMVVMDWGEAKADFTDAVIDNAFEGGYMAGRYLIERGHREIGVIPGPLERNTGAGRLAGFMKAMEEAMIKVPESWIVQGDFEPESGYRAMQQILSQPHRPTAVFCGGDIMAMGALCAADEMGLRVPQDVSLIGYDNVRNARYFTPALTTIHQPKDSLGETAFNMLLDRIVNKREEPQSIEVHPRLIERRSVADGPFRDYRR

Row | Target | log2 fold change
1 | UniProt P06709 (peptide sequence: VKWPNDLYLQDR, peptide start residue: 171) | -0.523
2 | UniProt P13035 (peptide sequence: IGLFMYDHLGK, peptide start residue: 103) | 0.643
3 | UniProt P39187 (peptide sequence: VLQHIAGR, peptide start residue: 63) | 0.842
4 | UniProt P07014 (peptide sequence: IVIRPLPGLPVIR, peptide start residue: 89) | 0.248
5 | UniProt P37197 (peptide sequence: GDENALTAQQK, peptide start residue: 330) | -0.521
6 | UniProt P33599 (peptide sequence: QDLEMEALTFKPEEWGMKR, peptide start residue: 186) | -1.6
7 | UniProt P0A8F8 (peptide sequence: AILYGDKITPSMAK, peptide start residue: 550) | -0.631
8 | UniProt P04993 (peptide sequence: YLDLLQAR, peptide start residue: 418) | -1.02
9 | UniProt P0ACP7 (peptide sequence: TRFVAEETR, peptide start residue: 25) | 1.38
10 | UniProt P0AF96 (peptide sequence: AHVTAETPK, peptide start residue: 26) | -0.321
11 | UniProt P77737 (peptide sequence: TRCPIAGPECAK, peptide start residue: 302) | 2.24
